PubChem BioAssay (NCATS)
Records with an inconclusive call do not appear. The source holds several records for some structures; these can differ, active in one and inactive in another. Active and inactive are the calls of the source. Calls come from the whole dose curve; as a rule, active = well fitted curve in the direction sought with a large enough effect; inconclusive = small, poorly fitted or top-dose-only effect, or another doubt; inactive = no such curve, though single readings can be large; an effect the other way counts as inactive or inconclusive.
% is set by controls: 0 for no effect and ±100 for the full control effect; potency is the fitted concentration of half-maximal effect.
Note: nearly all actives have a fitted effect of over 70% in size.

Assay: Primary qHTS for inhibitors of nuclear receptor binding SET domain protein 2 (NSD2) in an isogenic RCH-ACV NSD2 p.E1099K mutant (9B) (AID 1645876)
Conditions: RCH-ACV NSD2 E1099K (9B) viability, CellTiter-Glo, 72 h; series mostly up to 44.9 µM; activity change, negative = viability loss: at the top concentration
With C[C@@H]1CCN(C(=O)[C@H](CCCN=C(N)N)NS(=O)(=O)c2cccc3c2NC[C@H](C)C3)[C@@H](C(=O)O)C1 the “activity change, negative = viability loss” value was 9.9% (inactive). With CC(=O)OCC(=O)[C@@]1(O)CC[C@H]2[C@@H]3CCC4=CC(=O)CC[C@]4(C)[C@H]3C(=O)C[C@@]21C the Potency was “inactive”. For O=C(O)CC(O)C(=O)O (centres undefined), the “outcome” value was “inactive”. In the case of O=C(O)c1ccccn1, the “outcome” value is reported as “inactive”. With CSc1ccc2c(c1)C(N1CCN(C)CC1)Cc1ccccc1S2 (centres undefined) the Potency was 23.7 µM (active). For CCN(CC)CCOC(=O)C1(C2CCCCC2)CCCCC1, the “activity change, negative = viability loss” value was -21% (inactive). In the case of O=C1N=C(O)CN1/N=C/c1ccc(-c2ccc([N+](=O)[O-])cc2)o1, the “outcome” value is reported as “inactive”. With Cc1c(O)cccc1C(=O)N[C@@H](CSc1ccccc1)[C@H](O)CN1C[C@H]2CCCC[C@H]2C[C@H]1C(=O)NC(C)(C)C the Potency was 15 µM (active). For C/C(=C(\CCOP(=O)(O)O)SC(=O)c1ccccc1)N(C=O)Cc1cnc(C)nc1N, the activity change, negative = viability loss was 9.34% [at 4.96 µM] (inactive). For Nc1ccc(S(=O)(=O)NC(=O)c2ccccc2)cc1, the “activity change, negative = viability loss” value was 8.59% (inactive). With CN1[C@@H]2CC[C@H]1CC(OC(=O)C(O)c1ccccc1)C2 (some centres undefined) the “outcome” value was “inactive”. For CN(C)CCOC(C)(c1ccccc1)c1ccccn1 (centres undefined), the “activity change, negative = viability loss” value was -6.33% (inactive). With CC(COc1ccccc1)NC(C)C(O)c1ccc(O)cc1 (centres undefined) the “activity change, negative = viability loss” value was -8.62% (inactive). With CCN(CC)CCCC(C)Nc1c2ccc(Cl)cc2nc2ccc(OC)cc12 (centres undefined) the Potency was 7.42 µM (active). In the case of CN(C)CCCN1c2ccccc2Sc2ccc(Cl)cc21, the Potency is reported as 15 µM (active). For O=C1NC(=O)[C@@]2(CCOc3ccc(F)cc32)N1, the “activity change, negative = viability loss” value was -5.58% (inactive). With OCCN1CCN(CCCN2c3ccccc3Sc3ccc(Cl)cc32)CC1 the Potency was 8.41 µM (active). With CCN(CC)CCNC(=O)c1cc(Cl)c(N)cc1OC the Potency was “inactive”. In the case of CCOC(=O)[C@H](CCc1ccccc1)N[C@@H](C)C(=O)N1C(=O)N(C)C[C@H]1C(=O)O, the Potency is reported as “inactive”. In the case of Nc1cc(=O)[nH]c(N)n1, the “activity change, negative = viability loss” value is reported as 0.206% (inactive). With CC(=O)Oc1c(C)c(C)c2c(c1C)CC[C@@](C)(CCC[C@H](C)CCC[C@H](C)CCCC(C)C)O2 the “outcome” value was “inactive”. For Nc1ncnc2c1ncn2[C@@H]1O[C@H](CO)[C@@H](O)[C@H]1O, the Potency was 9.44 µM (active) and inactive. For CC1(C)S[C@@H]2[C@H](NC(=O)Cc3ccccc3)C(=O)N2[C@H]1C(=O)O (tested in a mixture with another compound), the “activity change, negative = viability loss” value was -21% (inactive). For CC/C=C(\C(=O)N[C@@H]1C(=O)N2C(C(=O)OCOC(=O)C(C)(C)C)=C(COC(N)=O)CS[C@H]12)c1csc(N)n1, the “activity change, negative = viability loss” value was 4.34% (inactive). With CCOc1nc2cccc(C(=O)O)c2n1Cc1ccc(-c2ccccc2-c2nn[nH]n2)cc1 the Potency was “inactive”. For COc1ccc(Cl)cc1C(=O)NCCc1ccc(S(=O)(=O)NC(=O)NC2CCCCC2)cc1, the “activity change, negative = viability loss” value was -9.24% (inactive). With CCCn1cnc2c1c(=O)n(CCCCC(C)=O)c(=O)n2C the “activity change, negative = viability loss” value was 3.11% (inactive). For O=S(=O)(O)c1cc(I)c(O)c2ncccc12, the “activity change, negative = viability loss” value was -5.92% (inactive). For c1ccc2c(CC3=NCCN3)cccc2c1, the “activity change, negative = viability loss” value was -18.9% (inactive). In the case of CCCCc1ncc(/C=C(\Cc2cccs2)C(=O)O)n1Cc1ccc(C(=O)O)cc1, the Potency is reported as “inactive”. For CC1=C(/C=C/C(C)=C/C=C/C(C)=C/C(=O)O)C(C)(C)CCC1, the Potency was 21.1 µM (active).

Assay: Primary qHTS for inhibitors of nuclear receptor binding SET domain protein 2 (NSD2) in an RCH-ACV wild type WT cells (2C) (AID 1645877)
Conditions: RCH-ACV (leukaemia line) NSD2 WT (2C) viability, CellTiter-Glo, 72 h; series mostly up to 44.9 µM; activity change, negative = cell killing: at the top concentration
With C[C@@H]1CCN(C(=O)[C@H](CCCN=C(N)N)NS(=O)(=O)c2cccc3c2NC[C@H](C)C3)[C@@H](C(=O)O)C1 the “activity change, negative = cell killing” value was 2.51% (inactive). In the case of CC(=O)OCC(=O)[C@@]1(O)CC[C@H]2[C@@H]3CCC4=CC(=O)CC[C@]4(C)[C@H]3C(=O)C[C@@]21C, the Potency is reported as “inactive”. With O=C(O)CC(O)C(=O)O (centres undefined) the “outcome” value was “inactive”. In the case of O=C(O)c1ccccn1, the “activity change, negative = cell killing” value is reported as 3.58% (inactive). In the case of CSc1ccc2c(c1)C(N1CCN(C)CC1)Cc1ccccc1S2 (centres undefined), the Potency is reported as 15 µM (active). With O=C1N=C(O)CN1/N=C/c1ccc(-c2ccc([N+](=O)[O-])cc2)o1 the “activity change, negative = cell killing” value was 4.52% (inactive). In the case of Cc1c(O)cccc1C(=O)N[C@@H](CSc1ccccc1)[C@H](O)CN1C[C@H]2CCCC[C@H]2C[C@H]1C(=O)NC(C)(C)C, the Potency is reported as 16.8 µM (active). With C/C(=C(\CCOP(=O)(O)O)SC(=O)c1ccccc1)N(C=O)Cc1cnc(C)nc1N the activity change, negative = cell killing was -1.42% [at 4.96 µM] (inactive). In the case of Nc1ccc(S(=O)(=O)NC(=O)c2ccccc2)cc1, the “activity change, negative = cell killing” value is reported as 4.94% (inactive). For CN1[C@@H]2CC[C@H]1CC(OC(=O)C(O)c1ccccc1)C2 (some centres undefined), the “activity change, negative = cell killing” value was 4.49% (inactive). For CN(C)CCOC(C)(c1ccccc1)c1ccccn1 (centres undefined), the “activity change, negative = cell killing” value was -7.16% (inactive). In the case of CC(COc1ccccc1)NC(C)C(O)c1ccc(O)cc1 (centres undefined), the “activity change, negative = cell killing” value is reported as -18.5% (inactive). For CCN(CC)CCCC(C)Nc1c2ccc(Cl)cc2nc2ccc(OC)cc12 (centres undefined), the Potency was 5.25 µM (active). With CN(C)CCCN1c2ccccc2Sc2ccc(Cl)cc21 the Potency was 13.3 µM (active). In the case of O=C1NC(=O)[C@@]2(CCOc3ccc(F)cc32)N1, the “activity change, negative = cell killing” value is reported as -9.15% (inactive). With OCCN1CCN(CCCN2c3ccccc3Sc3ccc(Cl)cc32)CC1 the Potency was 9.44 µM (active). For NC(=O)c1ncn([C@@H]2O[C@H](CO)[C@@H](O)[C@H]2O)n1, the Potency was 14.8 µM (active). In the case of CCN(CC)CCNC(=O)c1cc(Cl)c(N)cc1OC, the Potency is reported as “inactive”. For CCOC(=O)[C@H](CCc1ccccc1)N[C@@H](C)C(=O)N1C(=O)N(C)C[C@H]1C(=O)O, the Potency was “inactive”. For Nc1cc(=O)[nH]c(N)n1, the “activity change, negative = cell killing” value was -0.132% (inactive). In the case of CC(=O)Oc1c(C)c(C)c2c(c1C)CC[C@@](C)(CCC[C@H](C)CCC[C@H](C)CCCC(C)C)O2, the “outcome” value is reported as “inactive”. For Nc1ncnc2c1ncn2[C@@H]1O[C@H](CO)[C@@H](O)[C@H]1O, the Potency was 5.96 µM (active) and inactive. In the case of CC/C=C(\C(=O)N[C@@H]1C(=O)N2C(C(=O)OCOC(=O)C(C)(C)C)=C(COC(N)=O)CS[C@H]12)c1csc(N)n1, the “activity change, negative = cell killing” value is reported as -6.82% (inactive). For CCOc1nc2cccc(C(=O)O)c2n1Cc1ccc(-c2ccccc2-c2nn[nH]n2)cc1, the Potency was “inactive”. For CCCn1cnc2c1c(=O)n(CCCCC(C)=O)c(=O)n2C, the “activity change, negative = cell killing” value was 4.49% (inactive). For O=S(=O)(O)c1cc(I)c(O)c2ncccc12, the “activity change, negative = cell killing” value was 4.34% (inactive). With CNCCC(Oc1ccc(C(F)(F)F)cc1)c1ccccc1 (centres undefined) the Potency was 23.7 µM (active). With CCCCc1ncc(/C=C(\Cc2cccs2)C(=O)O)n1Cc1ccc(C(=O)O)cc1 the Potency was “inactive”.
